Values joined by “and” are separate entries in the source; they are usually repeats but may differ in a detail not shown here. Identical values can stand only once. Results filed as inconclusive are left out. Some structures have more than one record in an assay (separate samples or runs), and their calls can disagree. Active and inactive are the calls of the source. The calls were made as follows: active = hit-call score of the fitted dose curve at least 0.9, where 1 is the maximum; inconclusive = response in the unintended direction; inactive = score below 0.9.
Target: human Retinoid X Receptor beta (RXRb), RXRB (gene 6257) (UniProt P28702)
Test: ATG_RXRb_TRANS: Attagene TRANS-FACTORIAL HepG2 Assay for human Retinoid X Receptor beta (RXRb) (AID 2283013)
Experimental: ATG_TRANS is a cell-based, multiplexed-readout assay that uses HepG2, a human liver cell line, with measurements taken at 24 hours after chemical dosing in a 24-well plate.ATG_RXRb_TRANS is one of 30 assay component(s) measured or calculated from the ATG_TRANS assay. It is designed to make measurements of mRNA induction, a form of inducible reporter, as detected with fluorescence intensity signals by Reverse transcription polymerase chain reaction (RT-PCR) and Capillary electrophoresis technology.Data from the assay component ATG_RXRb_TRANS was analyzed into 1 assay endpoint. This assay endpoint, ATG_RXRb_TRANS, was analyzed in the positive analysis fitting direction relative to DMSO as the negative control and baseline of activity. Using a type of inducible reporter, measures of mRNA for gain-of-signal activity can be used to understand the reporter gene at the transcription factor-level as they relate to the gene RXRB. Furthermore, this assay endpoint can be referred to as a primary readout, because this assay has produced multiple assay endpoints where this one serves a reporter gene function. To generalize the intended target to other relatable targets, this assay endpoint is annotated to the nuclear receptor intended target family, where the subfamily is non-steroidal.
Human liver HepG2 cells are transiently transfected with multiple reporter transcription units (MRTUs) in 6-well plates using FuGene 6 reagent (Roche; 3 ml FuGene/1 mg DNA). The MRTU constructs are regulated by a cis-regulating element (promoter). […] A major difference between the CIS and TRANS system is that in CIS activities of endogenous TFs are measured, whereas the TRANS assay evaluates changes in activities of exogenous, chimeric NR-Gal4 proteins. […] At the end of 24 hour incubation, total RNA was isolated using TriZol reagent (Invitrogen). The isolated RNA is then reverse-transcribed using oligo(dT) primer and Mo-MLV reverse transcriptase (Invitrogen) with DNAse I (Ambion) treatment for 30 min. The one-tenth of the produced cDNA was amplified by PCR using Taq DNA polymerase (Invitrogen) and two reporter sequence-specific primers. The PCR products were fluorescently labeled by primer extension with 6-arboxyfluorescein (6-FAM) 5'-labeled reporter sequence-specific primer (2 min at 95 C, 20 s at 68 C and 10 min at 72 C) and these products were digested with 5U of HpaI (New England Biolabs) for 2h at 37 C. The fragments were purified using Qiaquick PCR columns (Qiagen), analyzed on an ABI 3130xL genetic analyzer (Applied Biosystems) with peak positions identified by using a set of X-rhodamine (ROX)-labeled MapMarker1000 molecular weight standards (BioVentures). The raw capillary electrophoresis data was processed using Attagraph software (Attagene).

Sequence of human Retinoid X Receptor beta (RXRb), RXRB (gene 6257) (P28702 whole entry, looked up): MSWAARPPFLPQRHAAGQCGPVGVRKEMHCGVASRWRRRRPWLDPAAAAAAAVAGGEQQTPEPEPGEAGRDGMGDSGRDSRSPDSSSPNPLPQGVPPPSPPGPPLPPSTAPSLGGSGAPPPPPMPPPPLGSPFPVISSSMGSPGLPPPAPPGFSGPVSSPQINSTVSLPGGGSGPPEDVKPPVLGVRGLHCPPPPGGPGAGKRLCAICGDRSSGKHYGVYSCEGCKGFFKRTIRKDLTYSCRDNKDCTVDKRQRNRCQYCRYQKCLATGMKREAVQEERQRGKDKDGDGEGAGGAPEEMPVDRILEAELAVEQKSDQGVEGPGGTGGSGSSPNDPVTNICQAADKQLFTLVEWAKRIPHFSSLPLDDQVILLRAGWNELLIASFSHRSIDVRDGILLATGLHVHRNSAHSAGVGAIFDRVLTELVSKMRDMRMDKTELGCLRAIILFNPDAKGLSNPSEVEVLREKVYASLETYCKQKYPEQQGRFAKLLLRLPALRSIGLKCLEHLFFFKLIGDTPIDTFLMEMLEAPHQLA

Q: Which AC50 does the source give for `O=C(O)C(F)(F)C(F)(F)C(F)(F)C(F)(F)C(F)(F)C(F)(F)C(F)(F)C(F)(F)C(F)(F)C(F)F` here?
A: 66 µM (active)

Q: `O=C(Cl)C(F)(F)C(F)(F)C(F)(F)C(F)(F)C(F)(F)C(F)(F)C(F)(F)C(F)(F)F` was tested. Which AC50 did it give?
A: 25.7 µM (active)

Q: `O=C(O)C(F)(F)C(F)(F)C(F)(F)C(F)(F)C(F)(F)C(F)(F)C(F)(F)C(F)(F)C(F)(F)C(F)(F)C(F)(F)C(F)(F)F` was tested. Which outcome did it give?
A: inactive

Q: Which AC50 does the source give for `CCCCCCCCC(F)(F)C(F)(F)C(F)(F)C(F)(F)C(F)(F)C(F)(F)F` here?
A: 21.2 µM (active)

Q: Which outcome does the source give for `CC(C)(C)C(=O)CC(=O)C(F)(F)C(F)(F)C(F)(F)F` here?
A: inactive

Q: For `C#C[C@]1(O)CC[C@H]2[C@@H]3CCc4cc(OC)ccc4[C@H]3CC[C@@]21C`, which outcome is on record?
A: inactive

Q: Which outcome does the source give for `CCCCNc1ccccc1` here?
A: inactive

Q: With `O=C(O)C(F)(OC(F)(F)C(F)(OC(F)(F)C(F)(F)C(F)(F)F)C(F)(F)F)C(F)(F)F` (stereo not given) as the compound, how does the outcome read?
A: inactive

Q: And the AC50?
A: 41.7 µM (active)

Q: With `C=CC(=O)OCC(F)(F)C(F)(F)C(F)(F)C(F)(F)C(F)(F)C(F)(F)C(F)(F)F` as the compound, how does the outcome read?
A: inactive

Q: Which outcome does the source give for `CCN(Cc1cccc(S(=O)(=O)O)c1)c1ccc(C(=C2C=CC(=[N+](CC)Cc3cccc(S(=O)(=O)O)c3)C=C2)c2ccc(O)cc2S(=O)(=O)[O-])cc1` here?
A: inactive

Q: With `C=C(C)C(=O)OCC(F)(F)C(F)(F)C(F)(F)C(F)(F)C(F)(F)C(F)(F)C(F)(F)F` as the compound, how does the outcome read?
A: inactive

Q: `CCCCCC=O` was tested. Which outcome did it give?
A: inactive

Q: `C=CC/C=C/C/C=C/C/C=C/C` was tested. Which AC50 did it give?
A: 100 µM (active)

Q: With `CCc1ccc(C(c2ccc(CC)cc2)C(Cl)Cl)cc1` as the compound, how does the outcome read?
A: inactive

Q: With `O=S(=O)(O)C(F)(F)C(F)(F)C(F)(F)C(F)(F)C(F)(F)C(F)(F)C(F)(F)F` as the compound, how does the outcome read?
A: inactive

Q: With `O=C(O)C(F)(F)C(F)(F)C(F)F` as the compound, how does the outcome read?
A: inactive

Q: With `FC(F)(F)C(F)(F)C(F)(F)N(C(F)(F)C(F)(F)C(F)(F)F)C(F)(F)C(F)(F)C(F)(F)F` as the compound, how does the outcome read?
A: inactive

Q: For `CCCCCCS`, which AC50 is on record?
A: 100 µM (active)

Q: With `CNC(=S)NC` as the compound, how does the outcome read?
A: inactive

Q: Which outcome does the source give for `Oc1ccc(Nc2ccccc2)cc1` here?
A: inactive

Q: How did the AC50 turn out when `CCCCCCC(C)OC(=O)CCCCC(=O)OC(C)CCCCCC` (stereo not given) was run?
A: 16.3 µM (active)

Q: How did the AC50 turn out when `OCCCC(F)(F)C(F)(F)C(F)(F)C(F)(F)C(F)(F)C(F)(F)C(F)(F)F` was run?
A: 6.49 µM (active) and 7.94 µM (active)

Q: For `Nc1ccc([N+](=O)[O-])cc1O`, which outcome is on record?
A: inactive

Q: How did the AC50 turn out when `c1ccc(-c2ccccc2-c2ccccc2)cc1` was run?
A: 12.7 µM (active)

Q: Which results are given for `OC[C@@H](O)[C@@H](O)[C@H](O)[C@@H](O)CO`?
A: AC50: 35.1 µM (active); outcome: inactive

Q: With `CC(C)OC(=O)c1ccccc1C(=O)OC(C)C` as the compound, how does the AC50 read?
A: 18.9 µM (active)

Q: `O=C(CC(=O)C(F)(F)C(F)(F)F)C(F)(F)F` was tested. Which outcome did it give?
A: inactive

Q: With `N=C(N)C(F)(F)C(F)(F)C(F)(F)C(F)(F)C(F)(F)C(F)(F)C(F)(F)F` as the compound, how does the outcome read?
A: inactive

Q: For `O=S(=O)(OCCOC(F)(F)F)C(F)(F)F`, which outcome is on record?
A: inactive

Q: How did the outcome turn out when `FC(F)(F)C(F)(F)C(F)(F)C(F)(F)C(F)(F)C(F)(F)C(F)(F)I` was run?
A: inactive

Q: `OCCCC(F)(F)C(F)(F)C(F)(F)F` was tested. Which outcome did it give?
A: inactive

Q: `Cc1cc(C)cc(O)c1` was tested. Which outcome did it give?
A: inactive

Q: Which outcome does the source give for `FC(F)(F)C(F)(F)C(F)(F)CI` here?
A: inactive

Q: With `C=CC(=O)OCC(F)(F)C(F)(F)C(F)(F)C(F)(F)COC(=O)C=C` as the compound, how does the AC50 read?
A: 1.1 µM (active)

Q: Which outcome does the source give for `CCO[Si](CCC(F)(F)C(F)(F)C(F)(F)C(F)(F)C(F)(F)C(F)(F)F)(OCC)OCC` here?
A: inactive

Q: With `CCN(CC)c1ccc2c(C)cc(=O)oc2c1` as the compound, how does the AC50 read?
A: 26.5 µM (active)

Q: `C=CC(F)(F)C(F)(F)C(F)(F)C(F)(F)C(F)(F)C(F)(F)C(F)(F)C(F)(F)C=C` was tested. Which outcome did it give?
A: inactive

Q: For `O=C(O)C=C(C(F)(F)F)C(F)(F)F`, which outcome is on record?
A: inactive

— PubChem BioAssay (EPA / NIEHS)
